Data reported in PubChem BioAssay.

Key:
[1] = tested on: Human papillomavirus type 1a protein E7 (residues 44-93); assay: small molecules binding HPV E7 44-93 – biochemical, small-molecule microarray, residues 44-93, 635 nm fluorescence, primary screen (AID 1108); settings: fluorescence 635 nm, higher = more signal;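 also: E7 fragment applied at 1 µg/mL in TBST for 1 h at 4 C; score combines spot fluorescence with its signal to noise ratio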
[2] = hepatitis C replication reporter changes, two-sided – Huh7 cells, luciferase reporter, HCV replication inhibitor project, primary screen (AID 1109); settings: Huh7 HCV replicon luciferase reporter, 48 h; higher = more signal;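 also: huh7 hepatoma cells harbouring a luciferase neomycin HCV replicon reporter; luciferase luminescence as measure of HCV replicon replication; test concentration not given here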
[3] = biological target: Left-right determination factor 2 (Homo sapiens) (UniProt O00292); assay: small molecules binding LEFTY2 protein – biochemical, small-molecule microarray, 635 nm fluorescence scan, primary screen (AID 1110); settings: higher = more signal
Sequence of Left-right determination factor 2 (Homo sapiens) (O00292 whole entry, looked up): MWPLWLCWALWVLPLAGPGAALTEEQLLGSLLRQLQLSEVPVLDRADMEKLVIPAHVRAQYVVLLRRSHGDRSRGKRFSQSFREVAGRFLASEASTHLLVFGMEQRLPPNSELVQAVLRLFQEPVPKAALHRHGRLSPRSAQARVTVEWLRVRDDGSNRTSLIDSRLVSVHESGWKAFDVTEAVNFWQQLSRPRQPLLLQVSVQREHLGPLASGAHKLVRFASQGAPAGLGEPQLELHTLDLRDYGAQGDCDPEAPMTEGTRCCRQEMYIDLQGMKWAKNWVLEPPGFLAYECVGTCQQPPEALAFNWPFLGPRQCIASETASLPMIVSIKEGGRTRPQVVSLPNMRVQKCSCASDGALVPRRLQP

[4] = biological target: Calmodulin-1 (Homo sapiens) (UniProt P0DP23); assay: small molecules binding calmodulin-1 with EGTA – biochemical, small-molecule microarray, Cy5-labelled CALM1, profiling panel (AID 1111); settings: Cy5-CALM1 binding fluorescence, higher = more signal;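 also: labelled calmodulin applied in Tris saline Tween buffer holding calcium plus EGTA and DTT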
[5] = biological target: Calmodulin-1 (Homo sapiens) (UniProt P0DP23); assay: small molecules binding Ca-loaded calmodulin-1 – biochemical, small-molecule microarray, Cy5-labelled CALM1, plus calcium, artefact control for SMM control-protein annotation, profiling panel (AID 1112); settings: Cy5-CALM1 binding fluorescence, higher = more signal;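 also: score merges spot fluorescence with signal to noise from triplicate slides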
[6] = probe aWnt5a binding to arrayed compounds – biochemical, biotinylated probe, 635/667 nm fluorescence, primary screen (AID 1113); settings: small-molecule microarray, higher = more signal;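 also: score merges 667 nm fluorescence intensity with signal-to-noise per printed feature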
[7] = probe aShh binding to arrayed compounds – biochemical, biotinylated probe, 635/667 nm fluorescence, primary screen (AID 1114); settings: small-molecule microarray, higher = more signal;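 also: probe is biotin-labelled aShh protein from a stem cell growth factor screen; measures binding of labelled protein to compounds printed on the slide; score merges feature fluorescence at 667 nm with signal-to-noise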
[8] = probe aNog binding to arrayed compounds – biochemical, biotinylated probe, 635/667 nm fluorescence, primary screen (AID 1115); settings: small-molecule microarray, higher = more signal;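 also: probe is biotinylated aNog protein used at 0.15 µg/mL for 1 h at 4 C; z-score combines 667 nm fluorescence of each spot with its signal to noise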
[9] = biological target: Torsin-1A-interacting protein 1 (Homo sapiens) (UniProt Q5JTV8); assay: compound microarray binding of lysate hLAP1 – cell lysate, small-molecule microarray, COS7 lysate, 635/667 nm fluorescence, primary screen (AID 1116); settings: 635 nm fluorescence, higher = more signal
Sequence of Torsin-1A-interacting protein 1 (Homo sapiens) (Q5JTV8 whole entry, looked up): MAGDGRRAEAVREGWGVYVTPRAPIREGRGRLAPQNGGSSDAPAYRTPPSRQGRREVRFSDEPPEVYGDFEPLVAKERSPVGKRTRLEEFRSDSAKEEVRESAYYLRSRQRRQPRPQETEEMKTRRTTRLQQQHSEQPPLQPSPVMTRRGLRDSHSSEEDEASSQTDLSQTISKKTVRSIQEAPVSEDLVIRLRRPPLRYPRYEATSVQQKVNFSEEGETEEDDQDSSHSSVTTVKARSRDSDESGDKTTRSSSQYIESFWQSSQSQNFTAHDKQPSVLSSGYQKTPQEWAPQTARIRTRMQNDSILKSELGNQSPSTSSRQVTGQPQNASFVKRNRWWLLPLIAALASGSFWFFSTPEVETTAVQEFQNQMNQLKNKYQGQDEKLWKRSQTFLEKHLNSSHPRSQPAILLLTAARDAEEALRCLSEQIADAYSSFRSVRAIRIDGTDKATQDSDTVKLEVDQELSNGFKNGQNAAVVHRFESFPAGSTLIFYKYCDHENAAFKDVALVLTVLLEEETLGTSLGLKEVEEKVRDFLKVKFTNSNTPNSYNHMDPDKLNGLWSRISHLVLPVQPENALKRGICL

[10] = biological target: Alpha-bungarotoxin (Bungarus multicinctus) (UniProt P60615); assay: compounds binding labelled alpha-BTX control protein – biochemical, small-molecule microarray, Alexa647 label, 635/667 nm fluorescence, artefact control for SMM control protein annotation, profiling panel (AID 1117); settings: alpha-BTX-A647 binding fluorescence, higher = more signal
Sequence of Alpha-bungarotoxin (Bungarus multicinctus) (P60615 whole entry, looked up): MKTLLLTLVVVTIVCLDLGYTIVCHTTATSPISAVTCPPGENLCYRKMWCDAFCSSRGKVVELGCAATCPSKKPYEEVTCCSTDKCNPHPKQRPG

COc1ccc(COC(=O)NN=C2C[C@@H](O)[C@@H](O)[C@@H]3[C@@H]4C(=O)N(c5ccc(F)cc5F)C(=O)[C@@H]4CC[C@@H]23)cc1
composite z-score [1]: -0.0514 | z-score [2]: -0.76 | composite z-score [3]: -0.151 | composite z-score [4]: 0.0539 | composite z-score [5]: -0.325 | composite z-score [6]: -0.096 | composite z-score [7]: -0.221 | composite z-score [8]: 0.041 | composite z-score [9]: 0.599 | composite z-score [10]: 0.626

COC(=O)CC=C[C@@H](C)[C@@H](C=NO[C@@H](C)c1cc(-c2c(C)cc(C)cc2C)no1)OC
composite z-score [1]: -1.29 | z-score [2]: -0.378 | composite z-score [3]: -0.627 | composite z-score [4]: -0.908 | composite z-score [5]: -1.48 | composite z-score [6]: -0.295 | composite z-score [7]: -0.2 | composite z-score [8]: 0.531 | composite z-score [9]: -1.75 | composite z-score [10]: -1.11

Cc1cc2c(c(=O)o1)[C@H](O)[C@H]1O[C@H]1C2=O
composite z-score [1]: -1.5 | z-score [2]: -2.16 | composite z-score [3]: 0.761 | composite z-score [4]: -0.766 | composite z-score [5]: -1.38 | composite z-score [6]: -0.208 | composite z-score [7]: 0.0048 | composite z-score [8]: -0.359 | composite z-score [9]: 0.17 | composite z-score [10]: 0.0658

c1ccc(C2NCCc3c2[nH]c2ccccc32)cc1 (stereo not given)
composite z-score [1]: -0.571 | z-score [2]: -3.13 | composite z-score [3]: 0.106 | composite z-score [4]: -0.387 | composite z-score [5]: -0.951 | composite z-score [6]: -0.124 | composite z-score [7]: -0.147 | composite z-score [8]: 0.183 | composite z-score [9]: 0.446 | composite z-score [10]: 0.128

COC(=O)[C@@H]1CCCN1C(=O)[C@@H](C)CO
composite z-score [1]: 0.946 | z-score [2]: 0.868 | composite z-score [3]: 0.344 | composite z-score [4]: 0.49 | composite z-score [5]: 0.0051 | composite z-score [6]: -0.0566 | composite z-score [7]: -0.2 | composite z-score [8]: 0.141 | composite z-score [9]: 0.451 | composite z-score [10]: 1.13

COC(=O)CC=C[C@@H](C)[C@@H](C=NO[C@H](C)c1cn([C@@H]2COC[C@H]2O)nn1)OC
composite z-score [1]: 0.768 | z-score [2]: 0.128 | composite z-score [3]: 0.589 | composite z-score [4]: -0.662 | composite z-score [5]: -0.793 | composite z-score [6]: -0.0478 | composite z-score [7]: -0.291 | composite z-score [8]: -0.0762 | composite z-score [9]: -0.306 | composite z-score [10]: 1.01

NC(=O)NCC#Cc1ccc2c(c1)[C@]1(C(=O)N2)[C@H](c2ccc(O)cc2)N2[C@H](c3ccccc3)[C@H](c3ccccc3)OC(=O)[C@H]2[C@@H]1C(=O)N1CCCCCCC1
composite z-score [1]: 1.19 | z-score [2]: -0.421 | composite z-score [3]: 0.258 | composite z-score [4]: 0.822 | composite z-score [5]: 0.675 | composite z-score [6]: 0.338 | composite z-score [7]: 0.462 | composite z-score [8]: -0.623 | composite z-score [9]: 2.42 | composite z-score [10]: 1.34

C=C(/C(=C/C[C@H](OC(=O)c1ccncc1)c1ccc(OCCO)cc1)c1cnc2ccccc2c1)C(C)C
composite z-score [1]: 1.31 | z-score [2]: -2.01 | composite z-score [3]: 1.06 | composite z-score [4]: 0.0481 | composite z-score [5]: -0.708 | composite z-score [6]: 0.0324 | composite z-score [7]: 0.13 | composite z-score [8]: -0.338 | composite z-score [9]: 2.24 | composite z-score [10]: 1.67

CCCNC(=O)[C@@H]1c2ccccc2C(=O)N(c2ccc(C)cn2)[C@H]1c1ccc(CO)cc1
composite z-score [1]: -1.05 | z-score [2]: 0.0924 | composite z-score [3]: -0.181 | composite z-score [4]: -0.769 | composite z-score [5]: -0.462 | composite z-score [6]: -0.238 | composite z-score [7]: -0.0155 | composite z-score [8]: -0.434 | composite z-score [9]: 0.185 | composite z-score [10]: 0.4

COCCNC(=O)OCC1CCCC2(CC(OC(=O)NCCc3ccc(F)cc3)CC(CCC(=O)N[C@@H](C)C(=O)OC)O2)O1 (stereo not given in full)
composite z-score [1]: 1.37 | z-score [2]: -0.376 | composite z-score [3]: 1.02 | composite z-score [4]: -0.104 | composite z-score [5]: -0.685 | composite z-score [6]: -0.0643 | composite z-score [7]: -0.0035 | composite z-score [8]: -0.0827 | composite z-score [9]: 0.0096 | composite z-score [10]: 0.429

CN1C(=O)C2C=CC(C(O)c3ccc(Br)cc3)N(N(c3ccccc3)c3ccccc3)C2C1=O (stereo not given)
composite z-score [1]: 0.962 | z-score [2]: -1.01 | composite z-score [3]: -0.0937 | composite z-score [4]: 1.16 | composite z-score [5]: 0.428 | composite z-score [6]: 0.0873 | composite z-score [7]: 0.0639 | composite z-score [8]: 0.654 | composite z-score [9]: 0.513 | composite z-score [10]: 1.12

CC(C)=CCCC(C)=CCON=C1[C@H]2CCn3c(=O)n(Cc4cc5c(cc4Cl)OCO5)c(=O)n3[C@H]2[C@H](O)[C@@H]2O[C@H]12
composite z-score [1]: -0.118 | z-score [2]: -0.78 | composite z-score [3]: 0.463 | composite z-score [4]: -0.175 | composite z-score [5]: -0.591 | composite z-score [6]: 0.0388 | composite z-score [7]: -0.138 | composite z-score [8]: -0.181 | composite z-score [9]: 0.989 | composite z-score [10]: -0.112

N#Cc1ccc(NN2C(C(O)c3cc(C(F)(F)F)cc(C(F)(F)F)c3)C=CC3C(=O)N(c4ccccc4)C(=O)C32)cc1 (stereo not given)
composite z-score [1]: 1.39 | z-score [2]: -1.99 | composite z-score [3]: 0.224 | composite z-score [4]: 2.44 | composite z-score [5]: 0.892 | composite z-score [6]: -0.0009 | composite z-score [7]: 0.0326 | composite z-score [8]: -0.753 | composite z-score [9]: 1.73 | composite z-score [10]: 0.692

CO[C@@H]1COC(=O)CC=C[C@@H](C)[C@@H]2C=C[C@H](O)[C@@H](COC(=O)[C@H](C)NC(=O)CC=C[C@H]1C)O2
composite z-score [1]: -1.68 | z-score [2]: -2.12 | composite z-score [3]: 0.433 | composite z-score [4]: -1.52 | composite z-score [5]: -1.99 | composite z-score [6]: -0.103 | composite z-score [7]: -0.0035 | composite z-score [8]: -0.466 | composite z-score [9]: -0.0424 | composite z-score [10]: 0.304

CCOC(=O)C[C@H]1[C@H](OC(=O)c2ccc(C(=O)c3ccccc3)cc2)[C@@H](NC(=O)c2ccc(-c3ccccc3)cc2)c2cc(OCCCO)ccc2N1C(=O)c1ccc2ccccc2n1
composite z-score [1]: 1.07 | z-score [2]: -0.91 | composite z-score [3]: 0.757 | composite z-score [4]: -0.299 | composite z-score [5]: -0.766 | composite z-score [6]: 0.0835 | composite z-score [7]: -0.317 | composite z-score [8]: -0.621 | composite z-score [9]: 0.249 | composite z-score [10]: 0.774

COC(=O)[C@@H]1CC[C@H](C)[C@@H](c2ccc(C)cc2)N1C(=O)c1ccc(C=NOC(C)CN2CCCCc3nc(C)c(C)cc32)cc1 (stereo not given in full)
composite z-score [1]: -0.278 | z-score [2]: -3.62 | composite z-score [3]: 0.359 | composite z-score [4]: -0.0385 | composite z-score [5]: 0.076 | composite z-score [6]: 0.0437 | composite z-score [7]: 0.0893 | composite z-score [8]: 0.0274 | composite z-score [9]: 0.652 | composite z-score [10]: 0.709
